Results on 23 molecules are retold here after ChEMBL document CHEMBL2218924, “A broad activity screen in support of a chemogenomic map for kinase signalling research and drug discovery” (Biochem J, 2013).

In assay [1] the target is Platelet-derived growth factor receptor alpha (Homo sapiens) (UniProt P16234). As to conditions: at 10 µM.
The target in assay [2] is T1, 3-phosphoinositide-dependent protein kinase 1 (Homo sapiens) (UniProt O15530).
T1 sequence (whole entry): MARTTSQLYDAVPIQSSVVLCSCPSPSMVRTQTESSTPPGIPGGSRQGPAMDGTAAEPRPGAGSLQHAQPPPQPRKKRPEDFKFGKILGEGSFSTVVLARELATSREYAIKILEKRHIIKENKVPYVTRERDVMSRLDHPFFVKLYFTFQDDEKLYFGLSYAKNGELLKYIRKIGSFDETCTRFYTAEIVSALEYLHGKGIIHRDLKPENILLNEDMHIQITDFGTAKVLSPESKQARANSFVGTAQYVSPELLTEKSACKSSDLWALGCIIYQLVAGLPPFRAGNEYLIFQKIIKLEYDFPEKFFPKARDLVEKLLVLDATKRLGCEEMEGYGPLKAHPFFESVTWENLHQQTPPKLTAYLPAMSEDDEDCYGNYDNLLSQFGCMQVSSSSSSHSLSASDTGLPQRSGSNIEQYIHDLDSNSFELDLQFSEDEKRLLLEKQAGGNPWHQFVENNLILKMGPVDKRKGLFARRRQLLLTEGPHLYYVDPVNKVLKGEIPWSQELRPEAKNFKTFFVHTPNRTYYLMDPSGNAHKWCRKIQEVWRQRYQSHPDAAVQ
Particulars: at 1 µM.

In assay [3] the target is T1, 3-phosphoinositide-dependent protein kinase 1 (Homo sapiens). As to conditions: at 10 µM.
Assay [4] deals with Protein kinase C delta type (Homo sapiens) (UniProt Q05655). Particulars: at 1 µM.
For assay [5], the target named is cAMP-dependent protein kinase catalytic subunit alpha (Homo sapiens) (UniProt P17612). Particulars: at 1 µM.
Assay [6] shares this target. Particulars: at 10 µM.
In assay [7] the target is RAC-gamma serine/threonine-protein kinase (Homo sapiens) (UniProt Q9Y243). As to conditions: at 1 µM.
Assay [8] shares this target. Particulars: at 10 µM.
The target in assay [9] is Protein kinase C beta type (Homo sapiens) (UniProt P05771). Particulars: at 1 µM.
Assay [10] has the same target. Particulars: at 10 µM.
The target is the same in assay [11]. Particulars: at 1 µM. The source holds these as a separate data set.
For assay [12] the target is unchanged. Particulars: at 10 µM. This is another data set of the same source.
Assay [13] concerns the target Protein kinase C gamma type (Homo sapiens) (UniProt P05129). As to conditions: at 1 µM.
Assay [14] deals with Platelet-derived growth factor receptor beta (Homo sapiens) (UniProt P09619). Particulars: at 1 µM.
For assay [15] the target is unchanged. Particulars: at 10 µM.
The target in assay [16] is RAC-alpha serine/threonine-protein kinase (Homo sapiens) (UniProt P31749). As to conditions: at 1 µM.
Assay [17] shares this target. As to conditions: at 10 µM.
For assay [18], the target named is Protein kinase C alpha type (Homo sapiens) (UniProt P17252). As to conditions: at 10 µM.
The target of assay [19] is Protein kinase C gamma type (Homo sapiens) (UniProt P05129). As to conditions: at 10 µM.
Assay [20] has as its target Protein kinase C alpha type (Homo sapiens) (UniProt P17252). Particulars: at 1 µM.

Structures are written as SMILES.

Sequence of Protein kinase C beta type (Homo sapiens) (P05771 2-671 limits assumed): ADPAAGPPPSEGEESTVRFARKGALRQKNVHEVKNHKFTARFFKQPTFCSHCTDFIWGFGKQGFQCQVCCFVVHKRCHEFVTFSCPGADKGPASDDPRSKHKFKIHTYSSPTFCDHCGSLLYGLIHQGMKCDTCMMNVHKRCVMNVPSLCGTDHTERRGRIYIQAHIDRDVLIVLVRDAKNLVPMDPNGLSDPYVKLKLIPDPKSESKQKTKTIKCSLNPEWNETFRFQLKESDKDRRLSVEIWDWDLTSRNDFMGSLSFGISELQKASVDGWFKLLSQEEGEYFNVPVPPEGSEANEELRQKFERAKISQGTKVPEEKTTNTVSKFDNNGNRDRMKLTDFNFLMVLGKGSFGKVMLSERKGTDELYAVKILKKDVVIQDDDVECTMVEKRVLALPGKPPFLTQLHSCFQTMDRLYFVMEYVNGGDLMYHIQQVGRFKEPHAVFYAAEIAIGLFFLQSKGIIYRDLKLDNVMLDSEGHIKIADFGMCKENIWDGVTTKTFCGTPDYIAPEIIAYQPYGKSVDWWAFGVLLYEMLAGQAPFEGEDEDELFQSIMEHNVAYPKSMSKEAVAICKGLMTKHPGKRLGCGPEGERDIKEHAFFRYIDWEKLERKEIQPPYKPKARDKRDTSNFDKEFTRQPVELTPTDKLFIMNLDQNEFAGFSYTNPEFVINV
Sequence of RAC-gamma serine/threonine-protein kinase (Homo sapiens) (Q9Y243 whole entry): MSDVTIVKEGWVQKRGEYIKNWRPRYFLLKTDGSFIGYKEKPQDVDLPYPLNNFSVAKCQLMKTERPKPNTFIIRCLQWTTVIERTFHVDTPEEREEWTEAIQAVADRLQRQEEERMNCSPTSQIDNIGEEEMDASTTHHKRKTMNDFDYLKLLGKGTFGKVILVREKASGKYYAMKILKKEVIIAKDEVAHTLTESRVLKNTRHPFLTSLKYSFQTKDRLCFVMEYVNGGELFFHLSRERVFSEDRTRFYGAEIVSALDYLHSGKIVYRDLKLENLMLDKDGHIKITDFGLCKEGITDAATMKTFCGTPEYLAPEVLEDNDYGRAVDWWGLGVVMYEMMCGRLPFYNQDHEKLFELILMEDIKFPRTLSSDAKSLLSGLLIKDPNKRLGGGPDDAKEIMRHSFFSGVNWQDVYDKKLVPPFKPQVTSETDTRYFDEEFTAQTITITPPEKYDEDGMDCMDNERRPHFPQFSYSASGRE
Sequence of RAC-alpha serine/threonine-protein kinase (Homo sapiens) (P31749 whole entry): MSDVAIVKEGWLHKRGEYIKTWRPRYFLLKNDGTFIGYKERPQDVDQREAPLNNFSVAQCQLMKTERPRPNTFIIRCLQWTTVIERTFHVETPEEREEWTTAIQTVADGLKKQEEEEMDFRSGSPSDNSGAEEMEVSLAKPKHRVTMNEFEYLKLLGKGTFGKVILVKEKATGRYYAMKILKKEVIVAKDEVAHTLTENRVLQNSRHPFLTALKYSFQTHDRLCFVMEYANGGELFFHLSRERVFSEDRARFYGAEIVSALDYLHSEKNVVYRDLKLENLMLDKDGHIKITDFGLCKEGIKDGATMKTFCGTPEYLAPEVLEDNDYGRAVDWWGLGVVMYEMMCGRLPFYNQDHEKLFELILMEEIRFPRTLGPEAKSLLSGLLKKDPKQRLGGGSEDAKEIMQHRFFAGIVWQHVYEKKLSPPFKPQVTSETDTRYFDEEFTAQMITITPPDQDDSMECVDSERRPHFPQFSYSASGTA
Sequence of Protein kinase C delta type (Homo sapiens) (Q05655 whole entry, looked up): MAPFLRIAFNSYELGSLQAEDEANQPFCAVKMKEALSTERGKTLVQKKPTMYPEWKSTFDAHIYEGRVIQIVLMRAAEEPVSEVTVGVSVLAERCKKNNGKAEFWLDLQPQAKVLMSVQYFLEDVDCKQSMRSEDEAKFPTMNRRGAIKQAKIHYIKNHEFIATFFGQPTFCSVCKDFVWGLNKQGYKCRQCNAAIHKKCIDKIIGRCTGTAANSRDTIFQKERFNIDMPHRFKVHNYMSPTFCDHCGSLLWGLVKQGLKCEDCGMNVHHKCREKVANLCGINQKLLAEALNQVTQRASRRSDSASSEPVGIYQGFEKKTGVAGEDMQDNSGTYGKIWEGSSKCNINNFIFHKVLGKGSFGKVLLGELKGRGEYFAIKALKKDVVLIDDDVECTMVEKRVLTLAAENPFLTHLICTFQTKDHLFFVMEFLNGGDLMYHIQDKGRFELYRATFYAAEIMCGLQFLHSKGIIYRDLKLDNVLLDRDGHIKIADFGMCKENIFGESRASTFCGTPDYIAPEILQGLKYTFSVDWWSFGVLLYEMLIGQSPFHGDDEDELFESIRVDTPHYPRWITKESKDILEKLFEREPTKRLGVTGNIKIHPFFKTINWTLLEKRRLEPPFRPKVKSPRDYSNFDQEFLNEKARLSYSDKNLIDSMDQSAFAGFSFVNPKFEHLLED
Sequence of Platelet-derived growth factor receptor alpha (Homo sapiens) (P16234 whole entry): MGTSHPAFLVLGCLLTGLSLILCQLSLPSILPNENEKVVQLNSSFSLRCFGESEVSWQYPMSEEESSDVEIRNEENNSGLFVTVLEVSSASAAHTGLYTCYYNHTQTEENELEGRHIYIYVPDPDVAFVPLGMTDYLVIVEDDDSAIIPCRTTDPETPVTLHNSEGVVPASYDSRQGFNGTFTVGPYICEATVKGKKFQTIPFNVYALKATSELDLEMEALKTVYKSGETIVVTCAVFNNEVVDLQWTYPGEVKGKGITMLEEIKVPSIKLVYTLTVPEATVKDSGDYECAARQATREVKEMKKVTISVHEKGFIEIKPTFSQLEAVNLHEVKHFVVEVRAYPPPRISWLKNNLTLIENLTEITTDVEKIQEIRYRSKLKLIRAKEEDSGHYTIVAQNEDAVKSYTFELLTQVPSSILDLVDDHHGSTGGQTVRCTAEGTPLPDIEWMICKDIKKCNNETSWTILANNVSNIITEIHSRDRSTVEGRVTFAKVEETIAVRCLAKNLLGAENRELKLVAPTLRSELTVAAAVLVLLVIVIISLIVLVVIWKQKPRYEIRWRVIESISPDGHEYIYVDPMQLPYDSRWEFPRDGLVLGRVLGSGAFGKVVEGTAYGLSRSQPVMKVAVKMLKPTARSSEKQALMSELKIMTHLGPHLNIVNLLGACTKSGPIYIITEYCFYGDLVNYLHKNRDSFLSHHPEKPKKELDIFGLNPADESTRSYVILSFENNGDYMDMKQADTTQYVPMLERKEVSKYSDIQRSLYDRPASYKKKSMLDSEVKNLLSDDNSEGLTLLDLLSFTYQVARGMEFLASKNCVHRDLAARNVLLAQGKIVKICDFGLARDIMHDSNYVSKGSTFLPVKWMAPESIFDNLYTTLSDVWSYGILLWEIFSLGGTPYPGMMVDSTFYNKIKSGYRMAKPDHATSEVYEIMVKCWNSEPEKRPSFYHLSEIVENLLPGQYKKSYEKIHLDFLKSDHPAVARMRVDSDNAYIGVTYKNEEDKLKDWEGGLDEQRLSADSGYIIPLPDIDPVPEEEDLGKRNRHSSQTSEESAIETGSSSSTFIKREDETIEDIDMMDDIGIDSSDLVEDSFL

On to `COc1ccc2c(c1)/C(=C/c1cnc[nH]1)C(=O)N2`, for which the residual activity was found to be 82% in assay [1], 76% in [2], 20% in [3] and 96% in assay [4].

In the case of `COc1cc(OC)c(/C=C2\C(=O)Nc3ccccc32)c(OC)c1`, the residual activity in assay [1] was found to be 69%; in assay [5] it was 100%; in assay [6], 91%; in [7], 103%; in [8], 80%; in [9] it was 105%. In addition, the residual activity in assay [10] stood at 103%; in [11] it was 103%; in [12], 101%; in assay [13], 98%.

As for `CCc1nc(-c2ccc(OC)cc2)[nH]c1-c1ccncc1`, the residual activity was found to be 109% in [1]; 110% in assay [14]; 108% in assay [15]; 110% in assay [2]; 101% in [3]; 113% in [16]. In addition, the residual activity in assay [17] was found to be 108%; in [18], 105%; in assay [9], 127%; in assay [10], 105%; in assay [13] it was 108%; in [19] it was 108%. In addition, in [4], the residual activity worked out at 107%.

Consider `COc1cc2ncnc(Nc3ccc(NC(=O)c4ccccc4)cc3)c2cc1OC`, for which the residual activity in assay [16] stood at 105%; in [17] it was 110%.

As for `CC(=O)O/N=C1\C(=C2\C(=O)Nc3cc(Br)ccc32)Nc2ccccc21`, the values for the residual activity in assay [16] and in assay [17] were 115% and 109%, respectively.

Turning to `CC(C)(C)c1cc(C=C(C#N)C#N)cc(Br)c1O`, the residual activity came to 106% in [1]; 103% in assay [14]; 103% in assay [15]; 102% in assay [2]; 98% in assay [16]; 102% in assay [17]. Besides, the residual activity in assay [7] amounted to 106%; in assay [8] it was 97%; in [20], 106%; in [9] it was 106%; in assay [10], 97%; in assay [11] it was 108%. In addition, the residual activity turned out to be 108% in [12], 98% in assay [13], 103% in assay [19] and 98% in [4].

Turning to `Nc1ncnc2[nH]nc(Nc3ccc(F)cc3)c12`, the residual activity in assay [16] turned out to be 111%; in [17], 109%.

Regarding `O=C1NC(=O)c2c1c1c3ccccc3n3c1c1c2c2ccccc2n1C1CCC3O1`, the residual activity in assay [1] was determined as 81%; in [14], 90%; in assay [15], 86%; in [2], 27%; in assay [3] it was 4%; in assay [5], 70%. The residual activity in [6] turned out to be 68%; in [7], 96%; in assay [8], 84%; in assay [20], 96%; in assay [9] it was 95%; in assay [10], 91%. The residual activity in [13] turned out to be 92%; in assay [19], 96%.

As to `CCn1cnc2c(Nc3cccc(Cl)c3)nc(N[C@@H]3CCCC[C@@H]3N)nc21`, the residual activity came out at 86% in assay [1]; 76% in assay [15]; 84% in assay [3]; 94% in assay [7]; 61% in assay [8]; 89% in assay [20]. The residual activity in [18] amounted to 58%; in assay [9], 98%; in [10], 85%; in assay [11], 99%; in assay [12], 92%; in assay [13], 81%. For the same molecule, the residual activity in assay [19] was found to be 45%; in [4], 86%.

As to `Cc1nc(-c2ccccc2)c(-c2ccncc2)o1`, the figures for the residual activity in assay [16] and in assay [17] were 110% and 102%, respectively.

Take `O=C1Nc2ccc3ncsc3c2/C1=C/c1c[nH]cn1`: the residual activity stood at 20% in assay [1]; 29% in assay [15]; 31% in assay [2]; 6% in [3]; 25% in assay [5]; 5% in [6]. Further, the residual activity in [16] stood at 99%; in assay [17], 106%; in assay [8] it was 30%; in assay [20], 67%; in [18] it was 18%; in [9], 55%. The residual activity was found to be 12% in assay [10]; 67% in [11]; 43% in [12]; 69% in assay [13]; 21% in assay [19]; 15% in assay [4].

As for `Nc1nc(Nc2ccc(S(N)(=O)=O)cc2)nn1C(=S)Nc1c(F)cccc1F`, the residual activity in assay [16] was 122%.

Consider `COc1ccc2c(c[n+](C)c3c4cc5c(cc4ccc23)OCO5)c1OC`, for which the residual activity in [5] came out at 98%; in assay [6] it was 73%; in [16], 98%; in [17], 110%; in [7], 82%; in assay [8], 63%. Also, the residual activity in [20] was found to be 110%; in assay [18], 100%; in assay [11], 87%.

Turning to `c1cc(-c2cnn3cc(-c4ccc(OCCN5CCCCC5)cc4)cnc23)ccn1`, the residual activity in assay [1] amounted to 3%; in assay [14], 27%; in [15], 4%; in assay [3], 84%; in assay [5], 71%; in [6], 32%. Further, the residual activity amounted to 118% in [9] and 104% in [10].

`COc1cc2ncnc(Nc3cccc(Cl)c3)c2cc1OC`: the residual activity in assay [16] came to 86%.

`CC(C)[C@H](CO)Nc1nc(Nc2cccc(Cl)c2)c2ncn(C(C)C)c2n1`: the residual activity in [3] is 97%; in assay [8], 84%; in assay [11] it was 120%; in assay [12], 96%; in assay [13], 102%; in assay [19], 101%.

`c1ccc(-c2cnc(Nc3ccc(OCCN4CCCC4)cc3)s2)cc1`: the figures for the residual activity in assay [16] and in assay [17] were 102% and 115%, respectively.

With `O=C1c2ccccc2-[n+]2ccc3c([nH]c4ccccc43)c21`, the residual activity in assay [16] came to 108%; in assay [17] it was 107%.

Turning to `CCCC(=O)Oc1ccc2[nH]c(C(=O)c3cc4ccccc4[nH]3)cc2c1`, the residual activity in assay [16] stood at 97%.

Turning to `COc1cc2ncnc(Nc3ccc(OCc4ccccc4)cc3)c2cc1OC`, the residual activity is 57% in assay [1]; 106% in [14]; 89% in assay [15]; 119% in assay [2]; 114% in assay [3]; 88% in [5]. Further, the residual activity is 104% in assay [16]; 122% in [17]; 99% in assay [7]; 103% in assay [8]; 117% in assay [20]; 114% in assay [18]. For the same molecule, the residual activity turned out to be 123% in assay [9]; 106% in assay [10]; 105% in assay [11]; 101% in [12]; 105% in assay [13]; 108% in [19]. Further, in [4], the residual activity was determined as 104%.

Regarding `c1ccc(-c2n[nH]cc2-c2ccnc3ccccc23)nc1`, the residual activity in [16] turned out to be 96%.

Turning to `Ic1cccc(CSc2nnc(-c3ccncc3)o2)c1`, in assay [16], the residual activity was determined as 116%.

Take `CN[C@@H]1C[C@H]2O[C@@](C)([C@@H]1OC)n1c3ccccc3c3c4c(c5c6ccccc6n2c5c31)C(=O)NC4`: the residual activity in assay [2] amounted to 1%; in assay [3], 0%.

Usually residual activity stands for the signal under treatment as a percentage of the control signal.
